The source of these data is PubChem BioAssay (EPA / NIEHS).

One test concerns the target THRA (gene 7067) (UniProt P10827). Put plainly: TOX21_TRA_COA_Agonist_Followup_ratio: Tox21 Thyroid Hormone Receptor alpha Agonism through Coactivator Recruitment Follow-Up Assay, Ratio (AID 2283948; active means hit-call score of the fitted dose curve at least 0.9, where 1 is the maximum; inactive means score below 0.9). The method, boiled down: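 Cell-free TR-FRET coactivator recruitment: GST-tagged TRα LBD (2.5 nM) with 0.10% BSA was incubated with compound, then fluorescein-SRC-2 peptide (200 nM) and Tb-anti-GST antibody (2 nM) added. 520:495 nm ratio normalized to DMSO (0%) and T3 (100%).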

For test [1], the target named is THRB (gene 7068) (UniProt P10828). Put plainly: TOX21_TRB_BLA_Agonist_Followup_ratio: Tox21 Thyroid Hormone Receptor beta Agonism Beta-lactamase (BLA) Follow-Up Assay, Ratio (AID 2283954). The essentials: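 Human TRβ LBD–GAL4 DBD fusion in GeneBLAzer UAS-bla HEK293T cells; 11 concentrations in triplicate, 18 h at 37°C/5% CO2, T3 as agonist control. CCF4-AM substrate 2 h at room temperature; 460:530 nm ratio fitted for gain of signal versus DMSO.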
THRB (gene 7068), sequence (P10828 whole entry, looked up, the tested form may be a part): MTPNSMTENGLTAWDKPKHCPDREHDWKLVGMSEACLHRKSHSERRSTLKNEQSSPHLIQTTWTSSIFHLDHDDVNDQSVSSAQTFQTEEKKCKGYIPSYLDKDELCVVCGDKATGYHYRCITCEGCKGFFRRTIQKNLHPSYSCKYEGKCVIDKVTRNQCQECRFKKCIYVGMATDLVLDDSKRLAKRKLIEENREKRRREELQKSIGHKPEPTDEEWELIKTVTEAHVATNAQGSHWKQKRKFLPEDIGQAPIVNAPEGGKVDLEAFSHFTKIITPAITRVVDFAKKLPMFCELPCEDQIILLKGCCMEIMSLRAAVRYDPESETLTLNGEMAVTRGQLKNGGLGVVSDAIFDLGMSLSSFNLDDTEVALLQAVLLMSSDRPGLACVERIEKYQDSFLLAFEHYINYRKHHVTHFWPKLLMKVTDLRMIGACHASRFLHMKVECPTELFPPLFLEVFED

Test [2] shares this target. Briefly: TOX21_TRB_COA_Agonist_Followup_ratio: Tox21 Thyroid Hormone Receptor beta Agonism through Coactivator Recruitment Follow-Up Assay, Ratio (AID 2283963; active means hit-call score of the fitted dose curve at least 0.9, where 1 is the maximum; inactive means score below 0.9). The essentials: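 Agonism is measured as coactivator recruitment in a purified-protein TR-FRET format, using GST-TRβ LBD at 5.0 nM, fluorescein-SRC-2 peptide at 200 nM and Tb-labeled anti-GST antibody at 2 nM. Values are 520:495 nm ratios relative to DMSO (0%) and T3 (100%).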

Test [3] has as its target Retinoic acid receptor RXR-alpha (Homo sapiens) (UniProt P19793). Briefly: TOX21_TR_RXR_BLA_Agonist_Followup_ratio: Tox21 Thyroid Hormone Receptor beta Retinoid X Receptor alpha (RXRa) Agonism Beta-lactamase (BLA) Follow-Up Assay, Ratio (AID 2283968). The method, boiled down:
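RXRa-UAS-bla HEK293T cells, 5 h attachment at 37C/5% CO2, then 11 concentrations in triplicate for 16 h; 9-cis retinoic acid positive control. FRET-B/GCCF4-AM substrate 2 h at room temperature; 460:530 nm ratio, fitted for gain versus DMSO.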

Test [4] is described as follows: TOX21_TR_RXR_BLA_Agonist_Followup_viability: Viability Assessment in the Tox21 Thyroid Hormone Receptor beta Retinoid X Receptor alpha (RXRa) Agonism Beta-lactamase (BLA) Follow-Up Assay (AID 2283970). The essentials: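 RXRa-UAS-bla HEK293T cells, 2,500/well in phenol red-free DMEM with 2% charcoal-stripped FBS, dosed for 16 h at 37C. Viability measured by CellTiter-Glo ATP luminescence; fitted bidirectionally against DMSO baseline, loss of signal indicating cytotoxicity.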

Test [5] is described as follows: TOX21_PR_LUC_Followup_Antagonist_viability: Viability Assessment in the Tox21 HEK293 Progesterone Receptor (PR) Antagonism Luciferase Follow-Up Assay (AID 2283940). The method, boiled down: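 HEK293-PR-A-luc cells kept in charcoal-stripped FBS medium were plated 5 h before compound addition, then exposed 16 h at 37C; viability read as cellular ATP by luciferase luminescence, loss of signal indicating cytotoxicity.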

Test [6] can be described thus: CCTE_Harrill_HTTr_Viability_DMEM_6hr: (Pilot) CCTE's 6-hour Cell Viability Assessment for the High-Throughput Transcriptomics (HTTr) Platform, in MCF-7 cells cultured in DMEM + 10% fetal bovine serum, Harrill Lab (AID 2283973; active means hit-call score of the fitted dose curve at least 0.9, where 1 is the maximum; inactive means score below 0.9). The essentials: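 MCF-7 cells in DMEM + 10% FBS, eight-point dilution series, 6 h exposure. Membrane integrity by propidium iodide exclusion with high-content imaging; bidirectional fit versus DMSO.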

The nature of test [7]: CCTE_Harrill_HTTr_Viability_DMEM_12hr: (Pilot) CCTE's 12-hour Cell Viability Assessment for the High-Throughput Transcriptomics (HTTr) Platform, in MCF-7 cells cultured in DMEM + 10% fetal bovine serum, Harrill Lab (AID 2283974; active means hit-call score of the fitted dose curve at least 0.9, where 1 is the maximum; inactive means score below 0.9). The essentials:
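MCF-7 cells in DMEM + 10% FBS exposed 12 h to an eight-point dilution series; membrane integrity scored by propidium iodide exclusion with high-content imaging, bidirectional fitting versus DMSO.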

Test [8] is described as follows: CCTE_Harrill_HTTr_Viability_DMEM_24hr: (Pilot) CCTE's 24-hour Cell Viability Assessment for the High-Throughput Transcriptomics (HTTr) Platform, in MCF-7 cells cultured in DMEM + 10% fetal bovine serum, Harrill Lab (AID 2283975; active means hit-call score of the fitted dose curve at least 0.9, where 1 is the maximum; inactive means score below 0.9). The method, boiled down: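 MCF-7 cells in DMEM with 10% FBS exposed for 24 hours to an eight-point dilution series. Membrane integrity by propidium iodide exclusion with high content imaging; bidirectional fit against DMSO.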

Test [9] can be described thus: CCTE_Harrill_HTTr_Viability_PRF_DMEM_6hr: (Pilot) CCTE's 6-hour Cell Viability Assessment for the High-Throughput Transcriptomics (HTTr) Platform, in MCF-7 cells cultured phenol red-free DMEM + 10% charcoal-stripped fetal bovine serum, Harrill Lab (AID 2283976; active means hit-call score of the fitted dose curve at least 0.9, where 1 is the maximum; inactive means score below 0.9). The method, boiled down: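 MCF-7 cells in phenol red-free DMEM with 10% charcoal-stripped FBS exposed 6 hours to an eight-point dilution series. Propidium iodide exclusion imaged; curves fitted bidirectionally against DMSO.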

Test [10] in a line: CCTE_Harrill_HTTr_Viability_PRF_DMEM_12hr: (Pilot) CCTE's 12-hour Cell Viability Assessment for the High-Throughput Transcriptomics (HTTr) Platform, in MCF-7 cells cultured in phenol red-free DMEM + 10% charcoal-stripped fetal bovine serum, Harrill Lab (AID 2283977; active means hit-call score of the fitted dose curve at least 0.9, where 1 is the maximum; inactive means score below 0.9). The essentials: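 MCF-7 cells in phenol red-free DMEM with 10% charcoal-stripped FBS exposed 12 hours to an eight-point dilution series. Viability assessed by high-content imaging of propidium iodide exclusion; bidirectional fit versus DMSO.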

Test [11] can be described thus: CCTE_Harrill_HTTr_Viability_PRF_DMEM_24hr: (Pilot) CCTE's 24-hour Cell Viability Assessment for the High-Throughput Transcriptomics (HTTr) Platform, in MCF-7 cells cultured in phenol red-free DMEM + 10% charcoal-stripped fetal bovine serum, Harrill Lab (AID 2283980; active means hit-call score of the fitted dose curve at least 0.9, where 1 is the maximum; inactive means score below 0.9). The essentials:
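MCF-7 cells in phenol red-free DMEM with 10% charcoal-stripped FBS, eight-point dilution series, 24 h exposure. Membrane integrity by propidium iodide exclusion with high content imaging; bidirectional fit vs DMSO.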

The nature of test [12]: CCTE_Harrill_HTTr_Apoptosis_DMEM_6hr: (Pilot) CCTE's 6-hour Apoptosis Assessment for the High-Throughput Transcriptomics (HTTr) Platform, in MCF-7 cells cultured in DMEM + 10% fetal bovine serum, Harrill Lab (AID 2283981; active means hit-call score of the fitted dose curve at least 0.9, where 1 is the maximum; inactive means score below 0.9). The method, boiled down:
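Caspase-3/7 activation read by high content imaging with CellEvent Caspase 3/7 Green in MCF-7 cells (DMEM + 10% FBS), 6 h after dosing; eight-point dilution series. Bidirectional fitting relative to DMSO baseline.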

A short description of test [13]: CCTE_Harrill_HTTr_Apoptosis_DMEM_12hr: (Pilot) CCTE's 12-hour Apoptosis Assessment for the High-Throughput Transcriptomics (HTTr) Platform, in MCF-7 cells cultured in DMEM + 10% fetal bovine serum, Harrill Lab (AID 2283982; active means hit-call score of the fitted dose curve at least 0.9, where 1 is the maximum; inactive means score below 0.9). The method, boiled down:
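MCF-7 cells in DMEM + 10% FBS, exposed 12 h to an eight-point dilution series; caspase-3/7 activation imaged with CellEvent Green. Bidirectional fit versus DMSO.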

Test [14] is described as follows: CCTE_Harrill_HTTr_Apoptosis_DMEM_24hr: (Pilot) CCTE's 24-hour Apoptosis Assessment for the High-Throughput Transcriptomics (HTTr) Platform, in MCF-7 cells cultured in DMEM + 10% fetal bovine serum, Harrill Lab (AID 2283983; active means hit-call score of the fitted dose curve at least 0.9, where 1 is the maximum; inactive means score below 0.9). The essentials: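 MCF-7 cells in DMEM + 10% FBS, eight-point dilution series, 24 h exposure. Caspase-3/7 activation imaged by high-content imaging with CellEvent Caspase 3/7 Green. Bidirectional curve fitting against DMSO baseline.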

The target of test [15] is Thyroid hormone receptor alpha (Rattus norvegicus) + Thyroid hormone receptor beta (Rattus norvegicus) (UniProt P18113+P63059). Put plainly: TOX21_TR_LUC_GH3_Antagonist_Followup: Tox21 GH3 Thyroid Hormone Receptor Antagonism Luciferase Follow-Up Assay (AID 2283942). The essentials:
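Antagonist mode: GH3 cells seeded 1,500/well, compounds at 15 concentrations (92 uM to 5nM final) plus T3 at 1.0 nM final, 24 h at 37C. Luciferase read with ONE-Glo after 30 min at room temperature.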

Test [16] in a line: TOX21_TRB_BLA_Antagonist_Followup_viability: Viability Assessment in the Tox21 Thyroid Hormone Receptor beta Antagonism Beta-lactamase (BLA) Follow-Up Assay (AID 2283961). The essentials: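 ATP-based CellTiter-Glo luminescence (30 min, room temperature) run in the same wells as the TRβ-bla readout. Cells: GeneBLAzer HEK293T expressing GAL4-TRβ LBD, exposed 18 h at 37C to compounds at 11 concentrations in triplicate, stripped-serum medium.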

In test [17] the target is Retinoic acid receptor RXR-alpha (Homo sapiens) (UniProt P19793). Put plainly: TOX21_TR_RXR_BLA_Antagonist_Followup_ratio: Tox21 Thyroid Hormone Receptor beta Retinoid X Receptor alpha (RXRa) Antagonism Beta-lactamase (BLA) Follow-Up Assay, Ratio (AID 2283972). The method, boiled down:
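After 5 h attachment at 37C, HEK293T RXRa-bla cells (2,500/well, 2% charcoal-stripped FBS, no phenol red) received compounds at 11 concentrations in triplicate for 16 h. Beta-lactamase read as 460:530 nm ratio after 2 h RT substrate loading.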

The nature of test [18]: TOX21_TR_RXR_BLA_Antagonist_Followup_viability: Viability Assessment in the Tox21 Thyroid Hormone Receptor beta Retinoid X Receptor alpha (RXRa) Antagonism Beta-lactamase (BLA) Follow-Up Assay (AID 2283979). The essentials: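 RXRa-bla HEK293T cells (2,500/well, phenol red-free DMEM, 2% charcoal-stripped FBS) were attached 5 h, then exposed to compounds at 11 concentrations in triplicate for 16 h at 37C. Viability measured by CellTiter-Glo ATP luminescence, bidirectional fitting versus DMSO.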

Test [19] can be described thus: TOX21_PR_LUC_Followup_Agonist_viability: Viability Assessment in the Tox21 HEK293 Progesterone Receptor (PR) Agonism Luciferase Follow-Up Assay (AID 2283941).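 Further: loss of signal means cytotoxicity so actives lower viability.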 The method, boiled down: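 HEK293-PR-A-luc cells, kept in 10% charcoal-stripped FBS medium, were treated with compounds for 16 h at 37C. Viability read as cellular ATP by luciferase-coupled luminescence; loss of signal indicates cytotoxicity.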

Records with an inconclusive call do not appear. Calls of active or inactive are those of the source. How the source made its calls, unless noted: active means hit-call score of the fitted dose curve at least 0.9, where 1 is the maximum; inconclusive means response in the unintended direction; inactive means score below 0.9.

Retinoic acid receptor RXR-alpha (Homo sapiens), sequence (P19793 whole entry, looked up): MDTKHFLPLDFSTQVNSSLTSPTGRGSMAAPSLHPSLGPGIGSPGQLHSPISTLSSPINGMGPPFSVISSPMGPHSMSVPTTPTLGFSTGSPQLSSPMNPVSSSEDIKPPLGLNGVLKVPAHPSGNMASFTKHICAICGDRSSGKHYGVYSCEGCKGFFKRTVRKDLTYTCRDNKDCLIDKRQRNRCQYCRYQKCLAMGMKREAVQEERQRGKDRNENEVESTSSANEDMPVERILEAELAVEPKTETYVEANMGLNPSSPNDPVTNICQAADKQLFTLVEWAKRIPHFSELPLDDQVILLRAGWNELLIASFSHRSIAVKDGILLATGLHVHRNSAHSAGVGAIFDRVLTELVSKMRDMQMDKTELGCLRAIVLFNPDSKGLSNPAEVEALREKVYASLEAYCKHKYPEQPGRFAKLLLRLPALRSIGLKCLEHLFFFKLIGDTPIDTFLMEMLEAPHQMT
THRA (gene 7067), sequence (P10827 whole entry, looked up, the tested form may be a part): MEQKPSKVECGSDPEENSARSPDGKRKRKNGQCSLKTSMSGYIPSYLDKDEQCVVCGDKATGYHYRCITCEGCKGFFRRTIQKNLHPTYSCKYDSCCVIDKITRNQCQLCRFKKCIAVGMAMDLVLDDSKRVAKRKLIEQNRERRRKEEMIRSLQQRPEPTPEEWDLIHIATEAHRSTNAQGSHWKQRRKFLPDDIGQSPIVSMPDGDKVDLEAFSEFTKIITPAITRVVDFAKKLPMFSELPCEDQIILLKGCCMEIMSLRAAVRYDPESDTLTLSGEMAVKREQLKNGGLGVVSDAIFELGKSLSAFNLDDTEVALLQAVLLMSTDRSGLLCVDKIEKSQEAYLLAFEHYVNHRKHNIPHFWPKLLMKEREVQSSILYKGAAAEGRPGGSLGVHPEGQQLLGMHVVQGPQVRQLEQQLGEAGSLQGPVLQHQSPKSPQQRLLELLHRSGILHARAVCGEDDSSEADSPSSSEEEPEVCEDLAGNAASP

Consider `CCCCCCCCCCC`, for which the outcome (in the test with THRA (gene 7067); in the test with THRB (gene 7068) [1]; with THRB (gene 7068) [2]; in [3]; in [4]) was inactive.
Turning to `CCc1c(C(=O)NN2CCCCC2)nn(-c2ccc(Cl)cc2Cl)c1-c1ccc(Br)cc1`, the result in test [5] was inactive.
With `CCOC(=O)C(C)(C)Oc1ccc(Cl)cc1`, the result in test [6], in test [7], in [8], in test [9], in [10] and in test [11] was inactive. Also, the result in test [12], in [13] and in [14] was inactive.
Turning to `Cc1cc(NC(=O)C(=O)O)cc(C)c1Oc1ccc(O)c2c1CCC2`, the concentration at half-maximal activity (AC50) (commonly the concentration at which the activity in the assay is half-maximal) is 3.53 nM (active) with THRA (gene 7067), 84.8 nM (active) with THRB (gene 7068) [1], 2.27 nM (active) in the test with THRB (gene 7068) [2] and 21.6 µM (active) in test [3].
`Oc1ccc2ccccc2c1N=Nc1ccccc1`: the result in [5] was inactive.
Take `Nc1nc(N)c2nc(CNc3ccc(C(=O)N[C@@H](CCC(=O)O)C(=O)O)cc3)cnc2n1`: the result in [15], in [16], in test [17] and in test [18] was inactive.
Take `O=c1[nH]cc(F)c(=O)[nH]1`: the molecule was classed as inactive in [18].
`CCOc1ccc2c(c1)C(C)=CC(C)(C)N2`: the outcome in [19] was inactive.
`C[C@]12C=CC(=O)C=C1CC[C@@H]1[C@@H]2C(=O)C[C@@]2(C)[C@H]1CC[C@]2(O)C(=O)CO`: the outcome in test [5] and in test [19] was inactive.
For the molecule `Oc1ccc2c(c1)OC[C@@H](N1CCC(O)(c3ccc(F)cc3)CC1)[C@H]2O`, the outcome in test [5] and in [19] was inactive.
